Screening results (PubChem)
HCT116 PTEN-null: suppresses growth of cells with PTEN deletion | HCT116 PTEN-null viability, CellTiter-Glo, 60 h; stronger effect = lower value | viability, % at 10 µM | 1.2% of 140,000 active;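 active = viability at or below a set limit, 4 SD under the median of all tested compounds, cut at about 3.7% in these data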;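 note: PTEN knockout HCT116 line with beta catenin targeted HCT116 as companion control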
HCT116 bCat-KO: beta-catenin-lacking colon tumor cell growth suppression | HCT116 beta-catenin knockout viability, CellTiter-Glo, 60 h; stronger effect = lower value | viability, % at 10 µM | 1.5% of 140,000 active;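 active = viability at or under a set limit, the compound median less 4 SD, cut at about 6% in these data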;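 note: 0% = Hyamine 1622 control at 20 µM and 100% = untreated cell control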
p97 inhibitor: inhibitors of human p97 ATPase. recombinant p97 ATPase, Kinase-Glo ATP luminescence, 3 h. inhibition, % at 8 µM. 0.42% of 220,000 active. AID 1481; in the data active = inhibition above about 15%;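 note: 0% = DMSO vehicle and 100% = wells lacking enzyme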
Target sequence (P55072 whole entry, looked up): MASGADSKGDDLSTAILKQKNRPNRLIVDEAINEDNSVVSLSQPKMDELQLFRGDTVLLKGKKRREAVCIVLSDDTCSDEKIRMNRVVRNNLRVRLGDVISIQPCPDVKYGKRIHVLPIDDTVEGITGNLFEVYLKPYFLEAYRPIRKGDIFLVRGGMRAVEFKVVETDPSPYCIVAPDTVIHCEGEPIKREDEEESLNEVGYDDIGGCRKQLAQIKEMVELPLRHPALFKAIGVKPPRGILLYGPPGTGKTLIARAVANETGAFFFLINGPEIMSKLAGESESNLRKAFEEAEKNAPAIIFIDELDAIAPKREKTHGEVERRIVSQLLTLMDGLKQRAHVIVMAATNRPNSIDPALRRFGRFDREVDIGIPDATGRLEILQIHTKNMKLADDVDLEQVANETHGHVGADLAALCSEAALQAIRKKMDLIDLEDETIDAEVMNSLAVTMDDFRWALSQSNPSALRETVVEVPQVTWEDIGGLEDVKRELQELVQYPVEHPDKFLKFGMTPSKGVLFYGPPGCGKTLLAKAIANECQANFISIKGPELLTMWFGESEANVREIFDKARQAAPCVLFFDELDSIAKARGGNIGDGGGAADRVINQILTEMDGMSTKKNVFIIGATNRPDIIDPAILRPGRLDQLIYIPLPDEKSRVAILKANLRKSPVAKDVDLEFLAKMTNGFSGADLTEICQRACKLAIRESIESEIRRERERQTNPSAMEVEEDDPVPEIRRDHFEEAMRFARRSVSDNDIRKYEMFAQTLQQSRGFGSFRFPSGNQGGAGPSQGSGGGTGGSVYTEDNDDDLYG
INS promoter inh: TRM-6 insulin promoter activity inhibition | TRM-6 cells (human fetal islet line), insulin promoter-eGFP reporter, imaging; reporter expression induced with tamoxifen | inhibition, % at 2 µM | 0.9% of 130,000 active | AID 1273;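 active = inhibition above the mean plus 3 SD, with well images judged a real hit on visual review, cut at about 60% in these data, passing the limit was not always enough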
ROMK mod: human ROMK K+ channel modulation, primary screen; 2% of 130,000 active; Tet-inducible ROMK, thallium flux fluorescence; actives lie on both sides; AID 1918; P48048; B-score at 10 µM;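 active = signal ratio slope over the read window, or its plate-corrected B-score, at least 3 SD from the plate mean, either direction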;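 note: B-score of the F/F0 ratio slope over 7 to 12 s after thallium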
Lmaj promast: reduces viability of Leishmania major promastigotes. resazurin fluorescence viability. inhibition, % at 10 µM. 9% of 200,000 active. AID 1063; in the data active = inhibition above about 50%;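 note: promastigotes grown with compound for 44 hours at 28 °C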
* = called active by the depositor; nt = not tested or not shown. The list is not random: actives were taken first. Their share in the collection is about 10%.

SMILES	HCT116 PTEN-null	HCT116 bCat-KO	p97 inhibitor	INS promoter inh	ROMK mod	Lmaj promast
O=C(COc1ccc(Cl)cc1)N(c1ccccc1Cl)C1CN2CCC1CC2 (stereo not given)	nt	nt	-3.4	nt	nt	nt
CC1(C)C2CC=C(CN3CCC(O)CC3)C1C2 (stereo not given)	100.0	84.9	0.8	nt	-0.572	63.5*
CCN1C(=O)/C(=C\c2ccc([N+](=O)[O-])s2)C(=O)NC1=S	nt	nt	5.3	-60.0	0.166	99.4*
CC(C)OCCCNC(=O)c1c(N)n(Cc2cccs2)c2nc3ccccc3nc12	14.2	32.0	-1.4	nt	nt	17.9
CCCCCn1c(NC(=O)c2ccco2)c(C(=O)OCC)c2nc3ccccc3nc21	59.1	57.8	0.6	-21.4	-1.11	10.1
CCC(=NCCN1CCOCC1)c1c(O)n(C2CCCCC2)c(=O)[nH]c1=O	nt	nt	4.0	nt	nt	nt
CSc1ccc(C(=O)C2CCCN(Cc3cc4ccccc4[nH]3)C2)cc1 (stereo not given)	nt	nt	1.0	5.6	0.724	87.7*
Cc1cccc(OP(=O)(NCc2ccccc2)Oc2cccc(C)c2)c1	52.5	57.8	-9.2	-35.3	0.0659	7.5
COc1ccc(N=Cc2c(O)n(-c3ccc(C)cc3)c(=O)[nH]c2=O)cc1	nt	nt	4.7	83.3*	-1.85	10.1
Cc1ccc(Cc2c(C)nc3nc(SCC(=O)N4CCC5(CC4)OCCO5)nn3c2C)cc1	95.1	96.3	-2.9	-125.0	1.04	1.3
CCC1CCCCN1P(=O)(c1ccc(C)o1)C(C)(C)C (stereo not given)	90.4	87.4	-3.8	7.1	0.544	4.7
CCN1CCN(c2ccc([N+](=O)[O-])cc2C=C2C(=O)NC(=O)NC2=O)CC1	87.0	90.2	5.6	67.9	-0.0304	59.7*
COc1ccc(C(=O)Oc2cccc3cccnc23)cc1S(=O)(=O)N1CCOCC1	nt	nt	1.0	53.3	-0.182	97.9*
CCNC(=O)NC(=O)C(C)OC(=O)c1c(C)nn(Cc2ccccc2)c1Cl (stereo not given)	90.0	82.3	1.1	10.0	-0.0855	-2.5
CN1CCN(c2ccc(S(C)(=O)=O)cc2[N+](=O)[O-])CC1	101.1	99.0	6.9	24.3	0.108	54.1*
CCc1ccccc1NC(=O)CNCc1ccccc1	nt	nt	-2.3	nt	-0.952	-3.0
CCN1C(=O)N(CC)C(=O)C2(Cc3ccccc3N3CCN(c4ccccc4)CC32)C1=O (stereo not given)	nt	nt	-3.6	nt	-0.446	nt
CC(O)(CS(=O)(=O)c1cccc(C(F)(F)F)c1)C(=O)Nc1ccc(C(F)(F)F)cc1 (stereo not given)	89.1	86.5	1.3	-12.5	nt	-3.1
CCOC(=O)C1=C(C)OC(N)=C(C(=O)OCC)C12C(=O)Nc1ccc(Br)cc12 (stereo not given)	97.2	93.3	-1.6	0.0	nt	50.6*
CC(=O)Nc1nnc(CCN(CCc2nnc(NC(C)=O)s2)[N+](=O)[O-])s1	nt	nt	4.2	nt	0.517	nt
Cn1cc(NC(=O)CCl)cn1	nt	nt	5.3	nt	0.28	1.0
CCn1c(O)c(C=Nc2ccc(S(N)(=O)=O)cc2)c(=O)n(CC)c1=S	75.9	73.9	-0.5	-50.0	0.917	-6.1
CCOC(=O)C1=Nc2ccccc2/C1=C\c1c(O)n(C)c(=O)n(C)c1=O	nt	nt	5.8	nt	nt	nt
CCc1ccc(N2C(=O)NC(=O)/C(=C\c3cccn3CCOc3ccc(C(C)C)cc3)C2=O)cc1	87.5	85.7	1.2	11.1	0.0363	94.8*
Clc1ccc(OCC#CCN2CCCCCC2)cc1	nt	nt	0.9	nt	0.563	85.1*
SMILES	HCT116 PTEN-null	HCT116 bCat-KO	p97 inhibitor	INS promoter inh	ROMK mod	Lmaj promast
COc1ccccc1CCNC1CCCC(C)C1 (stereo not given)	88.0	79.6	1.5	46.7	-1.76	10.0
Cc1c(C(=O)N2CCC3(CC2)OCCO3)sc2ncnc(N3CCN(c4ccccn4)CC3)c12	58.7	68.0	8.1	3.1	-0.144	-5.9
CCOP(=O)(OCC)C(C)(C)NC(=O)C(Cl)(Cl)Cl	97.0	92.6	0.7	20.9	nt	-4.1
COc1ccc(N/N=C/c2c(O)n(-c3ccc(C)c(C)c3)c(=O)[nH]c2=O)cc1	89.7	88.8	3.5	35.7	0.226	87.7*
COCCNC(=O)c1c(NC(=O)c2ccc(Br)o2)n(Cc2ccccc2)c2nc3ccccc3nc12	68.6	70.7	7.7	-27.8	-0.235	13.8
Cn1cc(C(=O)Cc2ccccc2)c2ccccc21	79.8	79.4	4.1	17.5	nt	0.1
CCNC(=S)N1CCn2cccc2C1c1cccnc1 (stereo not given)	nt	nt	3.1	-25.0	-0.198	70.4*
CSc1ccc(C(=O)C2CCCN(Cc3cccnc3)C2)cc1 (stereo not given)	nt	nt	-0.7	nt	1.35	85.1*
